From PubChem
Sampled rows, rich in hits. Any-hit rate of the full collection: about 1.6%.
KCNQ2 inh: inhibitors of rat KCNQ2 potassium channel; CHO-K1 KCNQ2, FluxOR thallium flux, 20 min; active compounds read low; AID 2156; hit rate 1.1% among 310,000; B-score at 10 µM; O88943;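 active means fluorescence ratio B-score at most minus 3 library SDs, with starting brightness B-score within 2 library SDs, cut at about -5.5 in these data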
Target sequence (O88943 whole entry, looked up): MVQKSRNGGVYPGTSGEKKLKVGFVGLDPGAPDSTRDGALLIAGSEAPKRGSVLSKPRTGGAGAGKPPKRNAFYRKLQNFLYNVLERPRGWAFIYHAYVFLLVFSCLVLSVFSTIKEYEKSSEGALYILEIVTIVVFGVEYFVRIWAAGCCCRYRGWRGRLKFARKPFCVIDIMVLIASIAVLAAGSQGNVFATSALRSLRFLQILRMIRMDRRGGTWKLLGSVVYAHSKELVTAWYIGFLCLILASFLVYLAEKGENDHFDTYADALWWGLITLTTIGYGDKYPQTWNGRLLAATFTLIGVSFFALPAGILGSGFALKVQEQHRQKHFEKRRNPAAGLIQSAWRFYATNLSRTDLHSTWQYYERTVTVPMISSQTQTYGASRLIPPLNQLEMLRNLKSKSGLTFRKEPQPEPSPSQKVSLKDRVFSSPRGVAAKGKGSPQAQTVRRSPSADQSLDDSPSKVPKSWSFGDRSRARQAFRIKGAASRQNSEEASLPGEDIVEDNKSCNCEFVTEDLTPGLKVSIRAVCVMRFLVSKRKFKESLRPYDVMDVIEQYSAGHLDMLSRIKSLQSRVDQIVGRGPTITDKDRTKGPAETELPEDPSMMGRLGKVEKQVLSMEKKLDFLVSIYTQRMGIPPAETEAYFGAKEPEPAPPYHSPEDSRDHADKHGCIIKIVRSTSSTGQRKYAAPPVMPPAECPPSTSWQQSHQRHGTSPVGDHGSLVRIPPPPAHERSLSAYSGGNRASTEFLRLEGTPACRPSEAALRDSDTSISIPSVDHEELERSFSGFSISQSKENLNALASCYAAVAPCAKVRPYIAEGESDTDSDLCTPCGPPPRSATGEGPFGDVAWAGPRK
KCNQ2 enhance: KCNQ2 (rat) channel potentiation. O88943. CHO-K1 KCNQ2, FluxOR thallium flux fluorescence; active compounds read high. B-score at 10 µM. hit rate 0.54% among 310,000;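 active means fluorescence ratio B-score at least 3 SD of library B-scores, with initial fluorescence B-score within 3 of them, cut at about 5.3 in these data; same plate scores as AID 2156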;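 further: B-score of peak minus minimum over baseline fluorescence ratio after K+ and Tl+ stimulus; positive B-score means potentiation of KCNQ2 with more thallium influx and brighter signal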
Numbers without * were called inactive; i = inactive; / = no result shown.

SMILES | KCNQ2 inh | KCNQ2 enhance
CN1CCN(Cc2cccc(Oc3ccccc3)c2)CC1 | i | 0.44
O=C(c1ccc(Cl)cc1)C1CCN(C(=O)c2ccc(F)cc2)CC1 | i | /
COc1ccccc1-c1cc(C(=O)N2CCCc3ccccc32)no1 | -6* | -6
Cc1ccc(S(=O)(=O)N2CCC(=O)N(C(COCc3ccc(Cl)cc3Cl)Cc3ccccc3)CC2)cc1 (centres undefined) | -6* | -6
COC(=O)c1cn(NC(=O)c2cc(OC)cc(OC)c2)c(=O)c2ccccc12 | i | 0.43
O=c1c2ccccc2nc(SCc2cccc(F)c2)n1Cc1ccco1 | -6.2* | -6.2
CSc1ccc(/C=C/C(=O)OCC(=O)N(C)CCC#N)cc1 | i | /
Cc1cc(NCc2ccccn2)n2ncc(-c3ccc(Cl)cc3)c2n1 | i | 0.08
Cc1cccc(NC(=O)CC(=O)Nc2cccc(C)c2)c1 | i | /
O=S1(=O)C=C(SCc2cccc(Cl)c2)Nc2ccccc21 | i | /
CC1(C)C/C(=N\O)C(C(O)c2cccc([N+](=O)[O-])c2)C(C)(C)N1 (centres undefined) | i | 1.1
CCC1=NN(C(=O)c2ccc(Cl)cc2)C(O)(c2ccccc2)C1 (centres undefined) | i | 4.6
C=CCn1c(SCc2c(C)noc2C)nc2cc(C(=O)O)ccc2c1=O | i | 0.07
c1ccc(CN2CCN(c3ncnc4c3[nH]c3ccccc34)CC2)cc1 | -8.1* | -8.1
CCOc1cc(C)c(C(C)C)cc1S(=O)(=O)N1CC(C)OC(C)C1 (centres undefined) | i | 0.1
Cc1ccc(C(=O)N/C(=C/c2ccccc2)C(=O)NCC2CCCO2)cc1 (centres undefined) | i | /
Cc1cc(C)n(-c2nc(SCC(=O)O)c3c4c(sc3n2)COC(C)(C)C4)n1 | i | /
O=C(NCc1ccc(Cl)cc1)c1noc2c1CCCC2 | -6.5* | -6.5
Cc1ccc(S(=O)(=O)N2CCN(c3nc4ccccc4nc3-n3nc(C)cc3C)CC2)cc1 | -6* | -6
CCOC(=O)C1(CCc2ccccc2)CCN(Cc2ccn[nH]2)CC1 | i | /
COc1ccccc1NC(=O)c1sc2ncn(Cc3ccccc3C)c(=O)c2c1C | -5.8* | -5.8
CCCn1c(=O)c(C(=O)NCc2ccccc2Cl)c(O)c2ccccc21 | i | /
COc1ccc(/C=C2\C(=O)NCC(=O)N2Cc2ccccc2)cc1 | i | /
Cc1ccc(-n2c(C)cc(C(=S)N3CCOCC3)c2C)cc1C | -7.4* | -7.4
CCC1=NN(C(=O)c2ccc(Br)cc2)C(O)(c2ccccc2)C1 (centres undefined) | i | 6*
SMILES | KCNQ2 inh | KCNQ2 enhance
CC1CCCC(NC(=O)C2CCN(S(=O)(=O)c3cnc[nH]3)CC2)C1C (centres undefined) | i | /
COC(=O)c1c(C(=O)OC)c(-c2cccc(F)c2)n2c1CS(=O)C2 (centres undefined) | i | 0.66
CCCCOP(=O)(OCCCC)C(Nc1ccc(C(=O)OCC)cc1)c1ccncc1 (centres undefined) | -5.7* | -5.7
Cc1cccc(Nc2nnc(SCC(=O)NC3CCCc4ccccc43)s2)c1C (centres undefined) | -5.9* | -5.9
Cc1c(C(=O)NCc2ccccc2)c(-c2ccccc2)nn1-c1ccccc1 | -5.6* | -5.6
O=C1CCc2cc(S(=O)(=O)NCc3ccc(F)cc3)cc3c2N1CC3 | i | /
C=CCn1c(=NC(=O)CC)n(C)c2ccccc21 | i | /
Cc1cc(C)c2cc(C(c3nnnn3C3CCCC3)N3CCOCC3)c(=O)[nH]c2c1 (centres undefined) | -6* | -6
CC(C)c1ccc(C(C)NCCS(=O)(=O)c2ccc(Br)cc2)cc1 (centres undefined) | i | /
COc1ccc(N(C)C(=O)CCC(=O)Nc2ccc3nc(N4CCOCC4)cc(C)c3c2)c(OC)c1 | -7.8* | -7.8
CC1(CCC(=O)N2CCCC(N3CCN(c4cccc(C(F)(F)F)c4)CC3)C2)CC1 (centres undefined) | i | /
COc1ccc(Cn2nnnc2C(C(C)C)N(Cc2ccco2)Cc2cccs2)cc1 (centres undefined) | i | /
Cc1ccccc1C1CCCN(Cc2nc(C3CC3)no2)C1 (centres undefined) | i | /
Cc1cc(C)c(C#N)c(SCC(=O)CC(=O)OC(C)C)n1 | i | /
CCN(CC)S(=O)(=O)c1cc(-c2nnc(-c3ccc(Br)cc3)o2)ccc1Cl | -6.1* | -6.1
COc1ccccc1NC(=O)C[n+]1ccccc1C | i | 0.79
CCCCn1c(N)c(N(Cc2ccccc2OC)C(=O)COc2ccccc2C#N)c(=O)[nH]c1=O | i | 0.08
Cc1cc(=O)[nH]c(N/N=C/C(C)c2ccccc2)n1 (centres undefined) | i | /
COC(=O)c1c(NC(NC(C)=O)C(Cl)(Cl)Cl)sc2c1CCCC2 (centres undefined) | i | /
CC(C)(Oc1ccc(Cl)cc1)C(=O)O | i | 0.32
C/C=C/c1ccc(OCCCCOc2ccccc2C(C)=O)c(OC)c1 | -7.5* | -7.5
